Test [1] addresses Lysosomal acid glucosylceramidase (Homo sapiens) (UniProt P04062). The experiment in a line: Glucocerebrosidase-p2 (AID 348; in the data active means potency below about 10 µM; further: potency means the concentration at half of the fitted maximal effect). Particulars: purified GBA, blue fluorogenic substrate, 40 min. The method, boiled down: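 Compounds titrated from 0.6 nM upwards against 0.2 nM enzyme in pH 5.9 citric acid/KH2PO4, taurocholate, tween-20; blue fluorogenic substrate 80 uM, 40 min room temperature, stopped and read Ex 365/Em 440 for AC50.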

Test [2] can be described thus: AP1 Signaling Pathway (AID 357).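 Further: ME-180 reporter cells stimulated with EGF at its EC50 level; on the % scale 0 is the no-effect control and ±100 the full control effect.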 Conditions: ME-180 AP-1-bla reporter, EGF-induced, beta-lactamase ratio, 5 h; at 7.69 µM (top of the series) unless noted. The method, boiled down:
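AP-1-bla ME-180 cells, Opti-MEM + 0.5% dialyzed FBS, plated overnight 37 °C. Cpd titration + EC50 EGF, 5 h 37 °C. CCF4 2.5 h RT; ex 405, em 460/530 ratio → %activity, AC50.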

Test [3] concerns the target Cytochrome P450 1A2 (Homo sapiens) (UniProt P05177). The experiment in a line: p450-cyp1a2 (AID 410; calls by dose curve; further: potency means the concentration at half of the fitted maximal effect;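 on activity change, negative = inhibition: -100% = full effect of reference inhibitor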). Particulars: recombinant CYP1A2, luciferin-ME demethylation, luminescence; series mostly up to 11.4 µM. In a few lines:
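Human CYP1A2 (20nM) demethylated Luciferin-ME at its Km (100uM) in 100mM KPO4. After 10 min compound preincubation, NADPH regeneration ran the reaction 60 min at room temperature. Luciferin was read by luminescence, normalized to 57 uM furafylline.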

Test [4] can be described thus: NFAT Signaling Pathway (AID 444).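 Further: carbachol stimulus at about its EC50 of 1 µM final; on the % scale 0 is the no-effect control and ±100 the full control effect.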 Particulars: Jurkat NFAT-bla M1, carbachol, beta-lactamase ratio, 5 h; at 7.69 µM (top of the series) unless noted. In a few lines:
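Jurkat cells with NFAT-driven β-lactamase reporter and co-expressed M1 receptor, stimulated with carbachol (final 1 uM, ~EC50), compound titration, 5 h at 37 °C. CCF4 loaded 1 h at RT; 460/530 nm ratio gave %activity and AC50.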

In test [5] the target is Glucocorticoid receptor (Homo sapiens) (UniProt P04150). The experiment in a line: GR-GFP Redistribution (AID 450;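 active means compounds whose dose series gives a full or clear partial fitted curve of increased nuclear translocation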; further: potency means the concentration at half of the fitted maximal effect). Conditions: U2OS GR-GFP nuclear translocation, laser cytometry, 2 h.
Glucocorticoid receptor (Homo sapiens), sequence (P04150 whole entry, looked up): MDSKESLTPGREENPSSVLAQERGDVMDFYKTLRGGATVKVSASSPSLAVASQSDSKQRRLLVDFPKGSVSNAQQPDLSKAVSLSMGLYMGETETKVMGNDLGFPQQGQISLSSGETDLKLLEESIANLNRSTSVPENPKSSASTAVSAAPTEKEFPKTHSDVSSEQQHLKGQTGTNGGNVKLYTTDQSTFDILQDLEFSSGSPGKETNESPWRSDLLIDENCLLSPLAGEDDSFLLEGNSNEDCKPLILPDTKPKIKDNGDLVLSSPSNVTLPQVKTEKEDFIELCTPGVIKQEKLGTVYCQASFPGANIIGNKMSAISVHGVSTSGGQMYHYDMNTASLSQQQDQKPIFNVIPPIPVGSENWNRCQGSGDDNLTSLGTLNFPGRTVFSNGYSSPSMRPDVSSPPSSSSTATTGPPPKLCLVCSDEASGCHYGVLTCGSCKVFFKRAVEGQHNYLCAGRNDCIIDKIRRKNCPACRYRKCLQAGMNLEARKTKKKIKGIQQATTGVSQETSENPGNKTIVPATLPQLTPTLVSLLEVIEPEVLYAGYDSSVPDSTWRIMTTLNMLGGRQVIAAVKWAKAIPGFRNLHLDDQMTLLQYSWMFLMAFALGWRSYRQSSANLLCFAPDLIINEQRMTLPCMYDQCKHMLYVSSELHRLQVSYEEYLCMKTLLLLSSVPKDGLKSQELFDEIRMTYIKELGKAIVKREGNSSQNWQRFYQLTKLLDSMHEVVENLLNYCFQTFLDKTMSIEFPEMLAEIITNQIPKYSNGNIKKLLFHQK
The target is the same in test [6]. The experiment in a line: GR-EFC Redistribution (AID 451; calls by dose curve; further: potency means the concentration at half of the fitted maximal effect). Conditions: CHO-K1 GR-EFC translocation, beta-gal luminescence, 2 h. The method, boiled down:
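CHO-K1 cells expressing nuclear EA and GR-ED fragments of b-gal; compounds titrated up to 46 uM final, 2 h at 37 C. GR nuclear translocation read as complemented b-gal luminescence after 1 h RT detection.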

Test [7] has as its target Mitogen-activated protein kinase 10 (Mus musculus) (UniProt Q61831). The experiment in a line: JNK3 AlphaScreen Assay (AID 530).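 Further: kinase came from lysate of stimulated human HepG2 cells; signal reports phosphorylation of biotinylated GST-cJun 1-79 at Ser73 with 10 µM ATP; on the % scale 0 is the no-effect control and ±100 the full control effect.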 Particulars: JNK3 lysate, c-Jun phosphorylation; series mostly up to 11.4 µM. In a few lines:
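qHTS format: compounds tested as titrations against IL-1beta/TNF-alpha-activated HepG2 lysate JNK3 with biotin-GST-cJun substrate and 10 uM ATP at room temperature. Loss of anti-phospho-cJun AlphaScreen signal indicates inhibition.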
In general terms: Bead proximity is the source of the signal in Alpha formats.

Test [8] deals with 3',5'-cyclic-AMP phosphodiesterase 4B (Homo sapiens) (UniProt Q07343). The experiment in a line: qHTS Assay for Inhibitors of PDE-IV (AID 607; active means well fitted activation curve with a large enough effect in the main read-out, with a control signal flat, not every such curve was filed as active; further: % of control where 0% means no effect). Particulars: HEK293 ACTOne CNG channel cells, membrane potential fluorescence; series mostly up to 22.9 µM. The method, boiled down:
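Cell-based read-out of cAMP via a modified cyclic nucleotide-gated channel and membrane potential dye (535/590 nm) in HEK293 cells expressing PDE4 endogenously. Compounds tested up to 22.9 uM final; 100 uM RO 20-1724 reference.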
In general terms: In qHTS, concentration-response curves come from the screen itself.

In test [9] the target is Cytochrome P450 3A4 (Homo sapiens) (UniProt P08684). The experiment in a line: qHTS Assay for Activators of Cytochrome P450 3A4 (AID 885; active means well fitted curve in the direction sought with a large enough effect; an effect the other way counts as inactive or inconclusive; further: nearly all actives have a fitted effect of over 65% in size). Conditions: recombinant CYP3A4, Luciferin-PPXE luminescence, 60 min; series mostly up to 11.4 µM. The method, boiled down: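 Signal was normalized against complete inhibition by 57 uM ketoconazole. The reaction used 20nM CYP3A4 with 25uM Luciferin-PPXE, 10-min compound preincubation and a 60-min NADPH-supported step at RT.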
Cytochrome P450 3A4 (Homo sapiens), sequence (P08684 whole entry, looked up): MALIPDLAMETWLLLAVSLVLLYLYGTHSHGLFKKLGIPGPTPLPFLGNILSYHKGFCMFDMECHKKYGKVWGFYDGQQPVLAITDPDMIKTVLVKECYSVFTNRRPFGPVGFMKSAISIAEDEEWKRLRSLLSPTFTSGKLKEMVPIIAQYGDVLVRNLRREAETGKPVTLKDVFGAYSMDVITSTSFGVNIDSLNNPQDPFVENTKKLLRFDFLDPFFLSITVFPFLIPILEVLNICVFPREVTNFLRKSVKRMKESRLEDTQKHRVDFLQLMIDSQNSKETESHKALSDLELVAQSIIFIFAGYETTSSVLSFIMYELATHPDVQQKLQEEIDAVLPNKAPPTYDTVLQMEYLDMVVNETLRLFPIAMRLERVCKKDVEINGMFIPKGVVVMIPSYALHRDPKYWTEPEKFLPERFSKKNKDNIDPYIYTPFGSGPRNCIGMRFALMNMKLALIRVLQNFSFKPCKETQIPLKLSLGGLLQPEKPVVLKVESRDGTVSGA

The target of test [10] is Cytochrome P450 2C19 (Homo sapiens) (UniProt P33261). The experiment in a line: qHTS Assay for Inhibitors and Substrates of Cytochrome P450 2C19 (AID 899; active means well fitted curve in the direction sought with a large enough effect; an effect the other way counts as inactive or inconclusive; further: nearly all actives have a fitted effect of over 60% in size; further: potency means the concentration at half of the fitted maximal effect). Particulars: recombinant CYP2C19, luciferin-H EGE luminescence; series mostly up to 11.4 µM. The method, boiled down:
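Signal comes from luciferase acting on luciferin released by CYP2C19-mediated hydroxylation of Luciferin-H EGE, 10uM (KM). Assay mix: 5nM enzyme, 50mM KPO4; 60 min at 37C with NADPH regeneration. Data normalized against 57uM ketoconazole.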

Test [11] addresses Cytochrome P450 2C9 (Homo sapiens) (UniProt P11712). The experiment in a line: qHTS Assay for Inhibitors and Substrates of Cytochrome P450 2C9 (AID 883; active means well fitted curve in the direction sought with a large enough effect; an effect the other way counts as inactive or inconclusive; further: potency means the concentration at half of the fitted maximal effect; nearly all actives have a fitted effect of over 60% in size). Particulars: recombinant CYP2C9, luciferin-H luminescence, 60 min; series mostly up to 11.4 µM. In a few lines:
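Signal: luciferase luminescence reporting luciferin produced by CYP2C9. Conditions: 10nM enzyme, Luciferin-H 100uM at KM, 25mM KPO4, 37C, 60 min NADPH-driven reaction. Reference: 57uM sulphaphenazole as 100% inhibition.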

Test [12] concerns the target Cytochrome P450 3A4 (Homo sapiens) (UniProt P08684). The experiment in a line: qHTS Assay for Inhibitors and Substrates of Cytochrome P450 3A4 (AID 884; active means well fitted curve in the direction sought with a large enough effect; an effect the other way counts as inactive or inconclusive; further: potency means the concentration at half of the fitted maximal effect; nearly all actives have a fitted effect of over 50% in size). Conditions: recombinant CYP3A4, Luciferin-PPXE luminescence; series mostly up to 57.1 µM. The method, boiled down:
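20 nM human CYP3A4 with 25 uM Luciferin-PPXE (at KM) in 200 mM KPO4, preincubated 10 min with compound; NADPH regeneration started a 60 min RT reaction. Luciferin detected by luminescence, normalized to 57 uM ketoconazole as full inhibition.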

A short description of test [13]: Stat Signaling Pathway (AID 446).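 Further: ME-180 cervical cancer cells given 40 pM IL-6 alongside compound; SIE-controlled beta-lactamase reporter measured as 460/530 nm FRET emission ratio; on the % scale 0 is the no-effect control and ±100 the full control effect.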 Particulars: ME-180 SIE beta-lactamase reporter, IL-6 stimulated, 5 h; at 7.69 µM (top of the series) unless noted. In a few lines:
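Reporter line: ME-180 cervical carcinoma, SIE-beta-lactamase. Treatment: compound with 40 pM IL-6, 5 hrs, 37 C, in low-serum OPTI-MEM with 10 mM HEPES pH 7.3. Detection: 460/530 nm fluorescence.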

In test [14] the target is Cytochrome P450 2D6 (Homo sapiens) (UniProt P10635). The experiment in a line: qHTS Assay for Inhibitors and Substrates of Cytochrome P450 2D6 (AID 891; active means well fitted curve in the direction sought with a large enough effect; an effect the other way counts as inactive or inconclusive; further: potency means the concentration at half of the fitted maximal effect; nearly all actives have a fitted effect of over 60% in size). Conditions: recombinant CYP2D6, luciferin-ME EGE luminescence; series mostly up to 11.4 µM. The method, boiled down:
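Human CYP2D6 (5 nM) with 30 uM Luciferin-ME EGE (at Km) in 100 mM KPO4, compound preincubated 10 min, then NADPH regeneration system for 60 min at room temperature. Luciferin read by luminescence; normalized to 1.43 uM quinidine.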

Unmarked numbers belong to inactive results. Inconclusive results are not listed. The source made the active and inactive calls. Unless noted, the call rests on the fitted dose curve; in most records, active means well fitted curve in either direction with a large enough effect (not every such curve was filed as active); inconclusive means small, poorly fitted or top-dose-only effect, or another doubt; inactive means flat fitted curve, though single readings scatter.

Experimental findings from PubChem BioAssay (NCATS) are described below.

3',5'-cyclic-AMP phosphodiesterase 4B (Homo sapiens), sequence (Q07343 whole entry, looked up): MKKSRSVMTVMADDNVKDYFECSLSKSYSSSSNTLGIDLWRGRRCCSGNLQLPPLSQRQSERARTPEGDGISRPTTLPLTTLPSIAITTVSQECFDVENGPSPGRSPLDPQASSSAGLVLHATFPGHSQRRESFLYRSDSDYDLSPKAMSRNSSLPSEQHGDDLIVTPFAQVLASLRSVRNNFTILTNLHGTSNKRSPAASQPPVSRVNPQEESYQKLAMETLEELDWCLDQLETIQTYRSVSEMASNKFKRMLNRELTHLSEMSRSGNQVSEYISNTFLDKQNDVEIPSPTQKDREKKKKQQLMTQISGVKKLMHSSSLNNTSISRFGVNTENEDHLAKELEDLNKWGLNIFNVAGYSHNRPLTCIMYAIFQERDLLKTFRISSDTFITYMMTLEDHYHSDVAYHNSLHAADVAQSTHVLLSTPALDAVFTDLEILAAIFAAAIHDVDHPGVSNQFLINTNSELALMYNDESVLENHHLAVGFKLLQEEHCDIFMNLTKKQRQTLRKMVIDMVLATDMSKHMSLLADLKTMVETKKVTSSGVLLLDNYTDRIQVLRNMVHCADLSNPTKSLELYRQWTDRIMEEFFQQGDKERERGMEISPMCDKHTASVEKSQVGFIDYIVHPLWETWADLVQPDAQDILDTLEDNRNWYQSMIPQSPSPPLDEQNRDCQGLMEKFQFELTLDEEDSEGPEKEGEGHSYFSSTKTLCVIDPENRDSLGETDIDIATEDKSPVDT
Lysosomal acid glucosylceramidase (Homo sapiens), sequence (P04062 whole entry, looked up): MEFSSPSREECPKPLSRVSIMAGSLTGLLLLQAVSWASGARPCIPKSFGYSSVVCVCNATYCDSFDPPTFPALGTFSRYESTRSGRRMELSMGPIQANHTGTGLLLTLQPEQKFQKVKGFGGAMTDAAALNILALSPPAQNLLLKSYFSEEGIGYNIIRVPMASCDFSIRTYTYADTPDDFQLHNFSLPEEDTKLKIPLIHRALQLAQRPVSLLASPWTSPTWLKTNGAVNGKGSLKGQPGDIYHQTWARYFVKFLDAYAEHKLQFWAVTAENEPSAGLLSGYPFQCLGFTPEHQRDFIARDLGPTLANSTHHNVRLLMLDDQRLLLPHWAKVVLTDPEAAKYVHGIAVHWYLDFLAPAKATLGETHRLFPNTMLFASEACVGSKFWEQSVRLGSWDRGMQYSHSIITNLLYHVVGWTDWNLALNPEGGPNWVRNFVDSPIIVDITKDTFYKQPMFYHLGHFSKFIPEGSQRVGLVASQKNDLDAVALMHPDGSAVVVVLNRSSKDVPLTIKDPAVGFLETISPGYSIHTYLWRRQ
Cytochrome P450 1A2 (Homo sapiens), sequence (P05177 whole entry, looked up): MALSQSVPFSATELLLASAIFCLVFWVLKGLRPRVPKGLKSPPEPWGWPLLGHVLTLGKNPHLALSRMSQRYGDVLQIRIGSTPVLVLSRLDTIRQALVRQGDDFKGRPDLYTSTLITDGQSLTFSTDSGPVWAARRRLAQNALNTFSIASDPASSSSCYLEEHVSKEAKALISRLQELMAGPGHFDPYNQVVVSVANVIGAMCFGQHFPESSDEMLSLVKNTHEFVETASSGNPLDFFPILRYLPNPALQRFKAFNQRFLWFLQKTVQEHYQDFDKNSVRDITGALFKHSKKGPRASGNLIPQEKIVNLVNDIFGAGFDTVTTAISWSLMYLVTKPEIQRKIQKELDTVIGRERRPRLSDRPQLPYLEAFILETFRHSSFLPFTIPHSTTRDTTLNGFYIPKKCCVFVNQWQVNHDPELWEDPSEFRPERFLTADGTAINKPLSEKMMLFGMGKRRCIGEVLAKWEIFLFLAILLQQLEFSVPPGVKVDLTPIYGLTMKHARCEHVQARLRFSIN
Cytochrome P450 2C19 (Homo sapiens), sequence (P33261 whole entry, looked up): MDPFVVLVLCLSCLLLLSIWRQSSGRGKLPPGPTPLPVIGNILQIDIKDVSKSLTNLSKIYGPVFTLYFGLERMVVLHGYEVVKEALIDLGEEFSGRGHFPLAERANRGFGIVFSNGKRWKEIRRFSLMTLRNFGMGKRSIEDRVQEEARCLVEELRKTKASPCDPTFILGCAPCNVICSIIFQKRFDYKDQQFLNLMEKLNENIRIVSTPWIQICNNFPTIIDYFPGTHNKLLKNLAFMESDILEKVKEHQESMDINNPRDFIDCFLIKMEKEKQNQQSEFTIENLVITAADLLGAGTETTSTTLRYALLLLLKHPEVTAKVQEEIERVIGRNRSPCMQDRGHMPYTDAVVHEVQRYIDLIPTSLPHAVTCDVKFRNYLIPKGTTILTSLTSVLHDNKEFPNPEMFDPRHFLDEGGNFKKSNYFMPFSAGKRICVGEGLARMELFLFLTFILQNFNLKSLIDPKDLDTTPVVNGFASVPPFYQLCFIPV
Cytochrome P450 2C9 (Homo sapiens), sequence (P11712 whole entry, looked up): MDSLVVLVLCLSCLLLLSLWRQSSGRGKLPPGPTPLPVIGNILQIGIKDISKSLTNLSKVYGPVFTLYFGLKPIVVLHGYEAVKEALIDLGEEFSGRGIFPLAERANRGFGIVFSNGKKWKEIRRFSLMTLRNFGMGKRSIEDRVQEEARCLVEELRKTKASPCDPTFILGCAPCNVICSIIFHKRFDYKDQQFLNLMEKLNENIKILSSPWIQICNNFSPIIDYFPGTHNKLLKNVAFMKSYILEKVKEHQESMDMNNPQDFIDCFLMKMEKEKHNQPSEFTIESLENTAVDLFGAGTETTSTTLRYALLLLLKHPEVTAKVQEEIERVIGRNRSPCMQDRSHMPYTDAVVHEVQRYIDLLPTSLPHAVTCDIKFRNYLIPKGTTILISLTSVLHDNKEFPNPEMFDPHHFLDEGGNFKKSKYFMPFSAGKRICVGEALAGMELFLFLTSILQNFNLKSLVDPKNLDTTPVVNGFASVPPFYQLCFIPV
Cytochrome P450 2D6 (Homo sapiens), sequence (P10635 whole entry, looked up): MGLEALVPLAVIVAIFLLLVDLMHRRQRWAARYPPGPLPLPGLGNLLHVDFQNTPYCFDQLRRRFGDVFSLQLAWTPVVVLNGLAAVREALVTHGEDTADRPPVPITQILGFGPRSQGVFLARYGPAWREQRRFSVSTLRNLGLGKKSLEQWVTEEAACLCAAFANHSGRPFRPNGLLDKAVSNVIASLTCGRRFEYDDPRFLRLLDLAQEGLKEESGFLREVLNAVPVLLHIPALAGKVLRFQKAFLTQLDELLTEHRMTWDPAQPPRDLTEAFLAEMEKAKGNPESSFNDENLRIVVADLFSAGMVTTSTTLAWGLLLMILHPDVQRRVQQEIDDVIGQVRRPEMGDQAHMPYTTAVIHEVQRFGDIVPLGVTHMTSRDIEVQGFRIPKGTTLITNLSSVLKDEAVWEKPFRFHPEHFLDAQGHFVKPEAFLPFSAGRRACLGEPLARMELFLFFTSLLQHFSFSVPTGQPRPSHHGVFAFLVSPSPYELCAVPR

Regarding `CC(C)(C)c1ccc(NS(=O)(=O)c2ccc(N)cc2)cc1`, the Potency in [1] is greater than 11.4 µM; in test [3], 3.16 µM (active); in test [5] it was greater than 46 µM; in test [6], greater than 9.22 µM; in [10], 0.398 µM (active). Moreover, the activity change, negative = inhibition in test [2] was 3%; in test [4] it was -2.46%. Besides, the Potency result in test [7], in test [8] and in [9] was “inactive” each time.

For the molecule `COc1cc2c3cc1Oc1c(OC)c(OC)cc4c1[C@@H](Cc1ccc(O)c(c1)Oc1ccc(cc1)C[C@@H]3N(C)CC2)CN(C)C4`, the Potency is greater than 11.4 µM in [1], greater than 46 µM in test [5] and greater than 9.22 µM in test [6]. Further, the activity change, negative = inhibition in test [2] was -11.4%; in test [4], -11.8%. Also, the Potency entry in test [3], in test [7], in test [8] and in test [9] was “inactive” in each case.

Turning to `CC(C)(Oc1ccc(-c2cccc3ccccc23)cc1)C(=O)O`, the Potency was greater than 11.4 µM in test [1], greater than 46 µM in [5] and greater than 9.22 µM in [6]. Besides, the activity change, negative = inhibition in test [2] is 2.76%; in test [4], -8.87%. Also, the Potency result in test [3], in test [7], in test [8] and in [10] was “inactive” in each case.

Turning to `COc1ccccc1CCn1c(=O)c(-c2ccc(F)cc2)nc2cncnc21`, the Potency was greater than 11.4 µM in test [1]; 1 µM (active) in test [3]; greater than 9.22 µM in test [5]; greater than 46 µM in [6]; 3.98 µM (active) in test [11]; 3.98 µM (active) in [12]. Further, the Potency in test [10] was 0.316 µM (active). Moreover, the activity change, negative = inhibition is -8.06% in test [2] and -26.6% in test [4]. The Potency result in test [7] and in test [9] was “inactive” in each case.

For the molecule `CN(C)CCCN1CCC2(CCC(C(C)(C)C)CC2)CC1`, the Potency in test [1] was greater than 11.4 µM; in test [5], greater than 46 µM; in [6], greater than 9.22 µM. Moreover, in test [2], the activity change, negative = inhibition is -6.54%. Further, the Potency entry in [3] and in [7] was “inactive” each time. Besides, the activity, negative = inhibition in test [13] was 8.08%.

`O=c1c[n+](CCCC[n+]2cc(=O)o[nH]2)[nH]o1`: the Potency in test [1] is greater than 11.4 µM; in test [5], greater than 46 µM; in test [6], greater than 9.22 µM. Moreover, the activity change, negative = inhibition in test [2] is 4.96%; in test [4], -11%. Moreover, the Potency result in test [3], in [7], in test [8] and in test [10] was “inactive” throughout.

With `Oc1c(CN2CCN(c3ccccc3)CC2)cc(Br)c2cccnc12`, the Potency in test [1] is greater than 11.4 µM; in test [3], 1.26 µM (active); in [5], greater than 46 µM; in test [6], greater than 9.22 µM. In addition, the activity change, negative = inhibition in test [2] is 3.27%. In [13], the activity, negative = inhibition is -0.132%. Further, the Potency entry in [7] and in [8] was “inactive” throughout.

For `NNC(=O)c1ccc[n+](CCc2ccccc2)c1`, the Potency is greater than 11.4 µM in test [1], greater than 46 µM in test [5], greater than 9.22 µM in test [6] and 2 µM (active) in [14]. Further, the activity change, negative = inhibition in test [2] was 11.3%; in test [4] it was -4.8%. The Potency result in test [3], in test [7] and in test [8] was “inactive” in each case.
